SKKanGAS inh – S. pyogenes SKKanGAS growth inhibitors in kanamycin, primary screen, streptokinase expression inhibitor project, SKKanGAS strain, BacTiter-Glo luminescence; 6 h; inhibition, % at 7.5 µM; 1.3% of 300,000 active; AID 1662, 2009;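 active = mean replicate score, as percent of positive control median, at least 50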;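 also: strain carries kanamycin resistance gene driven by streptokinase promoter and grows in 40 µg/ml kanamycin; loss of luminescence reflects streptokinase promoter inhibition or plain growth inhibition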
tim10-1 inh – growth inhibitors of tim10-1 mutant yeast, primary screen, luminescence, uHTS; S. cerevisiae tim10-1 ts strain growth, BacTiter-Glo, 24 h; inhibition, % at 20 µM; 2.2% of 330,000 active;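 active = inhibition of at least 40%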;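 also: mutant grown at 25 °C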
PfHsp90 yeast 2 – growth inhibition of PfHsp90-expressing yeast, primary screen, antimalarial PfHsp90 inhibitor project, S. cerevisiae, BacTiter-Glo luminescence, single point, set 2. BacTiter-Glo ATP, 48 h; yeast lacking PDR1 and PDR3 efflux regulators. inhibition, % at 9.4 µM. 0.32% of 310,000 active. AID 504621, 2011;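 active = every replicate shows inhibition above about 80%, whatever the replicate mean, limit read from the data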
tim23-1 inh – growth inhibitors of tim23-1 mutant yeast, primary screen, luminescence, uHTS; S. cerevisiae tim23-1 growth, BacTiter-Glo luminescence, 24 h; inhibition, % at 20 µM; 1.3% of 330,000 active; AID 463212, 2010;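 active = growth inhibition of the mutant yeast at or above 50%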;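 also: temperature-sensitive mutant grown at 25 °C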
NALP1 inh – NALP1 inflammasome inhibitors in reconstituted yeast, colorimetric, S. cerevisiae, triplicate retest. inhibition, % at 10 µM. S. cerevisiae NALP1/ASC/caspase-1 growth, X-gal OD620, 72 h. AID 2071, 2009. 0.61% of 280,000 active; in the data active = inhibition mostly above about 24%, no sharp cut-off; inactive = mostly below about 32%
TIM10 inh – growth inhibitors of isogenic TIM10 control yeast, primary screen, counter-screen for tim10-1 yeast inhibitor project, luminescence, uHTS | S. cerevisiae TIM10 strain growth, BacTiter-Glo luminescence, 24 h | inhibition, % at 10 µM | 1.4% of 330,000 active | AID 463195, 2010;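 active = inhibition of 40% or more at the single tested concentration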;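 also: wild-type TIM10 isogenic control strain grown at permissive 25 °C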
tim10-1 confirm – growth inhibitors of tim10-1 mutant yeast, confirmation, single concentration, luminescence, S. cerevisiae; S. cerevisiae tim10-1 ts strain growth, BacTiter-Glo, 24 h; 56% of 7,400 active; AID 463213, 2010; inhibition, % at 20 µM; shares compounds with tim10-1 inh;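 active = inhibition of yeast growth at or above a set limit in either of two repeat tests at 20 µM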;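 also: tim10-1 mutant grown at permissive 25 °C to find synthetic lethal compounds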
TIM10 conf – growth inhibitors of wild-type TIM10 yeast, confirmation, counter-screen for tim10-1 synthetic lethality project, single concentration, luminescence, S. cerevisiae | shares compounds with TIM10 inh | S. cerevisiae tim10 strain growth, BacTiter-Glo luminescence, 24 h | inhibition, % at 10 µM | 63% of 4,600 active;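 active = inhibition of yeast growth at or above a set limit in either of two replicates at 10 µM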; also: this counterscreen used the strain with wild-type TIM10
Of the large screens only hits and unclear results are named; the others gave an inactive call (follow-up assays come after a bar, where shown). Shown are actives, neighbours in structure and some others; about 4.8% of the full set was active somewhere.

CC(C)(C)NC(=S)NC(=O)C12CCC3CC(CC(C3)C1)C2	tim10-1 inh 44.5, TIM10 inh 48.9 | tim10-1 confirm 32.1 | TIM10 conf 36.5
C[n+]1c2n(c3ccccc31)N=C(c1ccc(Br)cc1)CS2	tim10-1 inh 43.7, TIM10 inh 42.6 (no result: PfHsp90 yeast 2) | tim10-1 confirm 43.6 | TIM10 conf 31.8
Cc1ccc2cccc(NC(=S)NC(=O)c3ccn(C)n3)c2n1	tim10-1 inh 41, TIM10 inh 48 | tim10-1 confirm inactive | TIM10 conf 45
CCCNC(=S)Nc1ccc(Br)cc1	none
O=C(N/N=C/c1ccccn1)c1cc([N+](=O)[O-])cc([N+](=O)[O-])c1	tim10-1 inh 42, TIM10 inh 48 | tim10-1 confirm inactive | TIM10 conf inactive
CCOc1cc(/C=C2\N=C(C)OC2=O)cc(Cl)c1OCC(=O)OC	none (no result: NALP1 inh)
S=C(NCCSCc1ccc(Cl)cc1Cl)Nc1ccccc1	SKKanGAS inh 56, tim10-1 inh 48, TIM10 inh 59 | tim10-1 confirm 45 | TIM10 conf 53
NC(=O)N/N=C/c1cc(F)cc(F)c1	none
O=c1cc(C(F)(F)F)nc(-c2ccccc2OC(F)(F)F)[nH]1	none
c1ccc(-c2nnc(-c3ccccn3)nn2)nc1	none (no result: NALP1 inh)
COc1cc(Nc2c3ccccc3nc3ccccc23)cc(OC)c1OC	tim10-1 inh 78.4, TIM10 inh 60.3 | tim10-1 confirm 75.8 | TIM10 conf 37.5
O=C(Nc1ccc(Cl)c(Cl)c1)OCc1cccnc1	tim10-1 inh 50, TIM10 inh 44 | tim10-1 confirm 47 | TIM10 conf 30
Cc1noc(/C=C/c2cccnc2)c1[N+](=O)[O-]	tim10-1 inh 55, TIM10 inh 57 | tim10-1 confirm 57 | TIM10 conf 75
CCOc1cc(/C=C2/N=C(c3ccc4c(c3)OCO4)OC2=O)ccc1OC(C)=O	none (no result: SKKanGAS inh, NALP1 inh)
CN(CC(=O)Nc1ccc(Cl)c(Cl)c1)C(=O)C12CC3CC(CC(C3)C1)C2	tim10-1 inh 45, TIM10 inh 60 | tim10-1 confirm inactive | TIM10 conf 53
O=Nc1c(O)n(Cc2ccc(Cl)cc2Cl)c2ccccc12	tim10-1 inh 51.9, TIM10 inh 41.6 | tim10-1 confirm inactive | TIM10 conf 39.0
O=C(CN(c1ccccc1F)S(=O)(=O)c1ccccc1)NC1CCCCCC1	none
CC(C)CC1Nc2ncnc(N3CCN(c4ccccc4)CC3)c2N(Cc2ccccc2)C1=O (stereo not given)	none (no result: NALP1 inh)
CN(C)CCN(C(=O)c1cc(Cl)sc1Cl)c1nc2ccc(F)cc2s1	none
CCOC(=O)CSC1=NC(=O)/C(=C\c2ccc(OC(C)=O)cc2)S1	tim10-1 inh 69, TIM10 inh 51 | tim10-1 confirm 69 | TIM10 conf 63
C#CCn1c(S(=O)(=O)Cc2ccc(C)cc2)nc(-c2ccccc2)c1-c1ccccc1	none
CCCNC(=S)Nc1ccc(Oc2ccccc2)cc1	tim10-1 inh 42, TIM10 inh 42 | tim10-1 confirm inactive | TIM10 conf inactive
CCN(CC)CCN(Cc1cc2cccc(C)c2[nH]c1=O)C(=S)Nc1ccccc1	none
CC(=O)c1ccc(Oc2nc(-c3cccnc3)nc3ccccc23)cc1	none
Cc1cc(C)cc(C(=O)OCC(=O)NC2CCCC2)c1	none
O=C(COc1ccccc1F)Nc1ccc(S(=O)(=O)N2CCCC2)cc1	tim10-1 inh 50, TIM10 inh 44 (no result: SKKanGAS inh, NALP1 inh) | tim10-1 confirm inactive | TIM10 conf 33
Nc1ccc(-c2nnc(-c3ccc(N)cc3)o2)cc1	none
